Compound activity: PubChem BioAssay, Johns Hopkins Ion Channel Center
In the library only some 1.6% were active in any assay of this set; here they are far more common.
KCNQ2 pot = potentiators of rat KCNQ2 potassium channel. B-score at 10 µM. Potassium voltage-gated channel subfamily KQT member 2 (Rattus norvegicus), O88943. CHO-K1 KCNQ2, FluxOR thallium flux fluorescence; stronger effect = higher value. 0.54% of 310,000 active. AID 2239, 2010;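 active means fluorescence ratio B-score at least 3 SD of library B-scores, with initial fluorescence B-score within 3 of them, cut at about 5.3 in these data; same plate scores as AID 2156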;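 further: B-score of peak minus minimum over baseline fluorescence ratio after K+ and Tl+ stimulus; positive B-score means potentiation of KCNQ2 with more thallium influx and brighter signal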
Target sequence (O88943 whole entry, looked up): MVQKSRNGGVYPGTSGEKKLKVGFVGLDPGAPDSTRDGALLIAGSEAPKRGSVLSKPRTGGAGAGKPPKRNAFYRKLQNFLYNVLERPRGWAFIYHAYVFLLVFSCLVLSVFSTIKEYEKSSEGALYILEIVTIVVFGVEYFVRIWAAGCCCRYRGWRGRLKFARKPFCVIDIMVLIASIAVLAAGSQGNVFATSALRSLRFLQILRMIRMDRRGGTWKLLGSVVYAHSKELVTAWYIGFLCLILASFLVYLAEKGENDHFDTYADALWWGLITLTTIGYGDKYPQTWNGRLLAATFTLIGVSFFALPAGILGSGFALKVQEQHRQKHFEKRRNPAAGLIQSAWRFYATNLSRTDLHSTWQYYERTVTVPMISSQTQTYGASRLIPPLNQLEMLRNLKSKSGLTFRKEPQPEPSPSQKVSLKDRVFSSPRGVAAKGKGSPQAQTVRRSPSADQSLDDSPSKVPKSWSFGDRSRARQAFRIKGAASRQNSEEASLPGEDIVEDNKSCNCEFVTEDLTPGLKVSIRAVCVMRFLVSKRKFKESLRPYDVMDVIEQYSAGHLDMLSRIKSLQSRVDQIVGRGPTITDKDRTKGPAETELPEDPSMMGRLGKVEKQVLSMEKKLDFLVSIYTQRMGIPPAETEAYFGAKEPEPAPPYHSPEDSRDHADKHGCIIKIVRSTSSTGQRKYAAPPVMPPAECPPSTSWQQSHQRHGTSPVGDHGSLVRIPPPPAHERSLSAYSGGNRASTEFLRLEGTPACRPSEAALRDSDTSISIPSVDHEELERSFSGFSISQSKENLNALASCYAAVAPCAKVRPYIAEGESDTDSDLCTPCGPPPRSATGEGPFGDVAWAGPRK
KCNQ2 inh = rat KCNQ2 potassium channel inhibitors, primary screen, cell-based, CHO-K1, FluxOR thallium flux, B-score. Potassium voltage-gated channel subfamily KQT member 2 (Rattus norvegicus), O88943. 1.1% of 310,000 active. 20 min; stronger effect = lower value. B-score at 10 µM;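 active means fluorescence ratio B-score at most minus 3 library SDs, with starting brightness B-score within 2 library SDs, cut at about -5.5 in these data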
Kir21 conf inh = mouse Kir2.1 channel blockers, retest, confirmation, cell-based, FluxOR thallium flux, duplicate; Kir2.1-expressing cells, FluxOR thallium flux fluorescence; stronger effect = lower value; Tl flux remaining, % of negative control (stronger effect = lower value), % at 10 µM; 41% of 2,300 active; shares compounds with KCNQ2 pot; AID 2032, 2009;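 active means Primary-screen hit whose thallium flux fell at least 3 control SD below untreated wells in both duplicates, with normal baseline fluorescence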;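 further: 0% = blank wells without stimulus and 100% = stimulated no-compound controls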
HEK293 Tl flux = alters thallium flux in parental HEK293 cells, Kir2.1 counter-screen. shares compounds with KCNQ2 pot. FluxOR thallium flux fluorescence; 0% = unstimulated blank wells. FluxOR signal as % of negative control (100 = no effect), % at 10 µM. 19% of 2,300 active;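 active means dye signal at least 3 control SD above or below untreated wells in both duplicates, raw fluorescence within 3, either direction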;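 further: percent is based on the flux ratio of peak minus minimum fluorescence over baseline F0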
CHO-K1 Tl ctr = nonspecific thallium flux increase in parental CHO-K1, confirmation, counter-screen for KCNQ2 potentiator project, cell-based, FluxOR thallium flux, duplicate | shares compounds with KCNQ2 pot | parental CHO-K1 cells, FluxOR thallium flux fluorescence; zero = vehicle mean+3SD, 100% = vehicle-minus-blank window | activity increase over 3SD of controls, % at 10 µM | 43% of 1,200 active;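 active means signal rise of at least 3 SD above the untreated control mean, in both duplicate wells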;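 further: counter screen of KCNQ2 potentiator hits so any rise reflects channel-independent effects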
KCNQ1 pot spec = human KCNQ1 channel potentiation off-target, confirmation, selectivity assay for KCNQ2 potentiator project, cell-based, CHO, FluxOR thallium flux; shares compounds with KCNQ2 pot; CHO KCNQ1 stable, FluxOR thallium flux fluorescence; beyond 3SD, as % of vehicle-control signal; activation over 3SD threshold, % at 10 µM; 28% of 1,200 active; AID 2283, 2010;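 active means fluorescence ratio rise of at least 3 SD of vehicle wells above their mean, in both replicate wells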;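 further: 0% = vehicle mean plus 3 SD and 100% = vehicle minus unstimulated blank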
KCNQ2 pot confirm = rat KCNQ2 channel potentiators, confirmation, cell-based, CHO, FluxOR thallium flux, duplicate | shares compounds with KCNQ2 pot | CHO-KCNQ2 cells, FluxOR thallium flux fluorescence | potentiation, less the hit threshold, % at 10 µM | 68% of 1,200 active;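 active means fluorescence ratio rising 3 SD or more over the vehicle control mean in both replicates, plus primary screen hit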;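 further: peak minus minimum thallium fluorescence divided by baseline after K/Tl stimulus; 0% = vehicle mean plus 3 SD and 100% = vehicle minus unstimulated blank difference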
Kir2-1 sel = mouse Kir2.1 channel activation off-target, confirmation, selectivity assay for KCNQ2 potentiator project, cell-based, HEK293, FluxOR thallium flux. shares compounds with KCNQ2 pot. HEK293 Kir2.1, FluxOR thallium flux fluorescence. activity over 3SD threshold, % at 10 µM. 2% of 1,200 active. AID 2345, 2010;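 active means fluorescence ratio rise of at least 3 SD above the vehicle-control mean, seen in both replicates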;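 further: 0% = vehicle mean plus 3 SD and 100% = vehicle minus no-stimulus blank window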
KCNQ2 W236L pot = potentiators of retigabine-insensitive KCNQ2 W236L, mechanism study for KCNQ2 potentiator project, cell-based, rat KCNQ2 W236L, CHO, automated patch clamp | shares compounds with KCNQ2 pot | automated patch clamp current | current increase over 3SD of negative controls (%), stronger effect = higher value, % at 25 µM | 10% of 940 active | AID 2558, 2010;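 active means current increase at least 3 SD of the untreated controls above them in both duplicate recordings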
An asterisk follows results filed as active; i = inactive; . = no result given.

SMILES | KCNQ2 pot | KCNQ2 inh | Kir21 conf inh | HEK293 Tl flux | others
CN(C1=C(NC(=O)c2ccccc2)C(=O)c2ccccc2C1=O)C1CCS(=O)(=O)C1 (centres undefined) | 3.53 | i | . | .
CCC1CCC(C(=O)NNC(=O)OC)CC1 (centres undefined) | . | i | . | .
COc1cc([N+](=O)[O-])ccc1NC(=O)NNC(=O)C(C)Oc1ccc(F)cc1F (centres undefined) | . | i | . | .
CC1=CCC2C(=O)N(c3ccc(OC(=O)c4ccco4)cc3)C(=O)C2C1 (centres undefined) | . | i | 63.5%* | 128.5%*
Cc1cc(C)nc(SCCCNCc2ccc(Br)cc2)n1 | 0.38 | i | 45.0%* | i
COc1ccc(/C=C/C(=O)NC(=S)NCC2CCCO2)cc1 (centres undefined) | 0.3 | i | . | .
Cc1cc(Br)ccc1OCCNCc1ccccc1 | . | i | 25.0%* | i
Cc1cc(C)nc(SCCCNCc2c(F)cccc2Cl)n1 | . | i | . | .
CC(=O)N1CC=CC1(C)C(=O)NCc1cc(F)cc(C(F)(F)F)c1 (centres undefined) | . | i | . | .
COc1ccc(S(=O)(=O)Nc2cc3c4c(oc3c3ccccc23)CCCC4=O)cc1 | . | i | . | .
CCOCCCNC(=O)c1ccc2c(c1)N=C(CC)c1cc(Br)ccc1S2 | . | i | . | .
O=C1NC2(CCCCCC2)C(=O)N1Cc1ccccc1 | 5.59* | i | i | i | CHO-K1 Tl ctr=-14.3;KCNQ1 pot spec=-5.6;KCNQ2 pot confirm=-1.1;Kir2-1 sel=-40.5
O=C(CC(Cc1ccccc1)c1ccco1)NC1CCCCC1 (centres undefined) | . | i | . | .
NC(=O)c1ccccc1NC(=O)CC1(CC(=O)O)CCCC1 | . | i | . | .
O=C(CN(Cc1ccco1)C(=O)c1ccc(Cl)cc1)Nc1c(Cl)cc(Cl)cc1Cl | . | i | . | .
CCc1cc(-c2n[nH]c(C)c2-c2nc(C)cs2)c(O)cc1OC | 2.65 | i | 37.0%* | i
CC(C)C(O)(C#CCN1CCCCC1)c1ccccc1 (centres undefined) | 0.16 | i | . | .
Cc1ccc(C(C)NC(=O)c2cccs2)cc1 (centres undefined) | 1.82 | i | . | .
COc1ccc(CC(=O)NNC(=O)c2ccc(NC(C)=O)cc2)cc1 | 0.3 | i | . | .
Cc1noc(C)c1COC(=O)CCN1c2ccccc2Sc2ccccc21 | . | i | 70.0%* | i
Cc1ccccc1OCC(=O)Nc1ccccc1N1CCOCC1 | -6.5 | -6.5* | 50.0%* | i
COC(=O)c1c(NS(C)(=O)=O)sc2c1CCCC2 | 0.04 | i | . | .
O=C(CN1C(=O)NC2(CCCC2)C1=O)Nc1cccc(Cl)c1Cl | 2.1 | i | . | .
COc1ccc(-n2c(=O)[nH]cc(C(=O)Nc3ccc(NC(C)=O)cc3)c2=O)cc1 | . | i | . | .
O=c1c2cc(Br)ccc2nc(-c2ccccc2)n1O | 7.79* | i | i | 425.5%* | CHO-K1 Tl ctr=-16.4;KCNQ1 pot spec=-15.5;KCNQ2 pot confirm=49.5*;Kir2-1 sel=-8.8;KCNQ2 W236L pot=i
SMILES | KCNQ2 pot | KCNQ2 inh | Kir21 conf inh | HEK293 Tl flux | others
C/C=C/c1ccc(OCCOCCNCc2ccccc2)c(OC)c1 | 0.43 | i | 30.0%* | i
CC(NS(=O)(=O)c1ccc(Br)cc1)c1ccccc1 (centres undefined) | . | i | 47.0%* | i
O=C(Cn1ncc(Cl)c(Cl)c1=O)c1ccc(Cl)cc1 | . | i | . | .
CCn1c(O)c(N=NC(=O)CNC(=O)c2ccco2)c2ccccc21 | 2.57 | i | . | .
O=C1NC(=S)S/C1=C\c1coc2ccccc2c1=O | 1.74 | i | . | .
CC(=O)CC1(O)C(=O)N(Cc2ccccc2)c2ccccc21 (centres undefined) | 0.22 | i | . | .
CCOC(=O)Cc1csc(NC(=O)c2c(C)noc2C)n1 | . | i | . | .
Nc1sc(-c2ccccc2)cc1-c1n[nH]c(=S)n1C1CCCCC1 | . | i | . | .
COC(=O)C(Cc1ccc(OC(=O)c2ccccc2Cl)cc1)N1Cc2ccccc2C1=O (centres undefined) | . | i | . | .
O=C1CCC(C(=O)OCc2cc(Cl)ccc2OC(F)F)N1 (centres undefined) | 0.35 | i | . | .
CCCc1cc(=O)oc2cc(C)cc(OC(C)C(=O)N[C@@H](Cc3c[nH]c4ccccc34)C(=O)O)c12 (some centres undefined) | 9.69* | i | i | i | CHO-K1 Tl ctr=2.7*;KCNQ1 pot spec=-20.9;KCNQ2 pot confirm=-25.1;Kir2-1 sel=-32.0
Cc1cc2ccccc2n1CCNC(=O)c1ccc(S(=O)(=O)N2CCOCC2)cc1 | 0.81 | i | . | .
COc1ccccc1CC(=O)NCC1CCCO1 (centres undefined) | 0.89 | i | . | .
O=C(NCc1ccccc1)c1ccc(Br)cc1Br | 1.33 | i | . | .
CCOC(=O)C1=C(C)N=c2s/c(=C\c3ccc(OCC(=O)O)cc3)c(=O)n2C1c1ccccc1OC (centres undefined) | 1.09 | i | . | .
Fc1ccc(-n2cc(-c3ccccc3)c3c(NN4CCOCC4)ncnc32)cc1 | 0.01 | i | . | .
CC1(C)Cc2sc3c(=O)[nH]c(=S)[nH]c3c2CO1 | . | i | . | .
CCc1nnc(NC(=O)c2nc(S(=O)(=O)Cc3ccccc3)ncc2Cl)s1 | 12.1* | i | i | i | CHO-K1 Tl ctr=97.0*;KCNQ1 pot spec=-19.2;KCNQ2 pot confirm=87.2*;Kir2-1 sel=-43.9;KCNQ2 W236L pot=70.4%*
CC(=O)Nc1cccc(NC(=O)c2cc(-c3cccnc3)nc3ccc(Br)cc23)c1 | . | i | . | .
COc1ccc(CCNC(=O)CSc2nc(O)c(CCC(C)C)c(=O)[nH]2)cc1OC | 0.15 | i | . | .
Cc1ccc(NC(=S)NCc2ccccc2)cc1[N+](=O)[O-] | 2.24 | i | . | .
COc1ccccc1OCCCOc1c(Cl)cc(C)cc1Cl | 0.23 | i | . | .
